Laboratory results as given in the OligoGym collection.

The sequences below were run against C19orf26 (assay: pooled miR-30 sensor sort-seq; sequence = guide strand). Conditions: shRNA.

Compared with TCGTGGATGGTGACAATCTTGA, TCGCCTGAGTCACACTCGTGGA is lower in sensor-assay potency score (higher = more potent): -1.35 for the first, -1.57 for the second.

First: TTGTCCAGGTAGGTGGTGGTGG
Second: TCCGTCAGTGTGTACCGGCGAC
The sensor-assay potency score (higher = more potent) of the first is higher: -0.893 for the first, -0.95 for the second.

Compared with TTCCACTTCTTGACCTTGAAAT, TTCGGTCTCCGCATCCTGGCAC is higher in sensor-assay potency score (higher = more potent): -1.35 for the first, -0.126 for the second.

First: TTGTCCTGCGTCTTGCGGCTCT
Second: TTGACCTTGAAATAGGGGCTGG
The sensor-assay potency score (higher = more potent) of the first is lower: -0.61 for the first, -0.605 for the second.

Work on TCATTGAAGGAGACCCGGCGGC yielded a sensor-assay potency score (higher = more potent) of -0.71.

The sequences below were run against C19orf33 in the same assay as above. Conditions: shRNA.

Going from AACTTTGTGGGGACTGAGCTTG to ACATCCGTGTCCGAATCGCTGG, the sensor-assay potency score (higher = more potent) falls from -0.364 to -1.43.

First: TCTCGTGCTGCTTGGAGCCAGC
Second: TCTCCTTCTTCTTCACTTTGGG
The sensor-assay potency score (higher = more potent) of the first is lower: -1.2 for the first, -0.407 for the second.

Going from TTCTCCTTCTTCTTCACTTTGG to TGAGCTTGGGATCTCCCCCGTG, the sensor-assay potency score (higher = more potent) falls from -0.173 to -0.899.

Going from TCCGAATCGCTGGAGCTGCTGC to TTCACTTTGGGCTTCTTGGCCT, the sensor-assay potency score (higher = more potent) rises from -0.94 to -0.157.

Compared with ATCCGTGTCCGAATCGCTGGAG, TTCTTCTTCACTTTGGGCTTCT is higher in sensor-assay potency score (higher = more potent): -0.418 for the first, 0.272 for the second.

Compared with AAGAGCTGTGGTGTCCTTGCTT, TCCGTGTCCGAATCGCTGGAGC is lower in sensor-assay potency score (higher = more potent): 0.114 for the first, -1.74 for the second.

Each sequence was assayed against C19orf43 in the same assay as above. Conditions: shRNA.

Compared with TTTATCATCGTCACCGCACTGG, TAAATAGTTATGTACATCGCAG is lower in sensor-assay potency score (higher = more potent): 0.198 for the first, -0.74 for the second.

Going from TACTTGTTAATACCTCATCCTC to TTATCATCGTCACCGCACTGGT, the sensor-assay potency score (higher = more potent) falls from -0.735 to -1.04.

Compared with TTGGCGAACAAGTTCACGCCGC, ATCATCGTCACCGCACTGGTGA is higher in sensor-assay potency score (higher = more potent): -0.437 for the first, -0.305 for the second.

First: TTGAGGGCTAGTTTGTTCCCGC
Second: TTGGCTACTATTCCCGTCTTGA
The sensor-assay potency score (higher = more potent) of the first is lower: -0.869 for the first, 0.118 for the second.

Compared with AACAGCTCCAGGAAGCTGCCGT, TAATACCTCATCCTCCGTCTTC is lower in sensor-assay potency score (higher = more potent): -0.55 for the first, -0.695 for the second.

Going from TGTTCTATGAAGTCTCACGAGG to TTGAACAGCTCCAGGAAGCTGC, the sensor-assay potency score (higher = more potent) rises from -1.02 to -0.652.

Each sequence was assayed against C19orf48 in the same assay as above. Conditions: shRNA.

Compared with TAGGCCTGGTCACAATAGGGAA, TCTCCTGGGTGTGTGGCTCAGC is higher in sensor-assay potency score (higher = more potent): -1.64 for the first, -0.768 for the second.

Going from TGTCCTTGAGAGCCAGGCCCAG to TTATCCACCTTCTCCTGGGTGT, the sensor-assay potency score (higher = more potent) rises from -1.6 to -0.455.

First: ATAGGCCTGGTCACAATAGGGA
Second: AAGTCCTTGTGCACTGGGTTGG
The sensor-assay potency score (higher = more potent) of the first is lower: -0.793 for the first, -0.738 for the second.

CCACTTATCCACCTTCTCCTGG gave a sensor-assay potency score (higher = more potent) of -1.46.
